# From PubChem BioAssay AID1159580 (chemical genetic matrix, 2015)
# Hit rate of the full screen: of about 5,500 compounds, about 2,000 (36%) were called active. Another 18% or so got no clear call; they are omitted. The list shows a part of the results. A number with no mark means an inactive call. Cut-off read from the data, not from the text of the source: active = normalized growth mostly below about 0.91 (no sharp cut-off); inconclusive = no clear call, values can overlap the other calls; inactive = mostly above about 0.92.
# Assay: chemical genetic growth profiling, strain panel (AID 1159580);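 note: tested at 20 µM; growth read once vehicle control cultures reached saturation at 30 °C; 1 = growth at the plate median or of vehicle wells; lower values mean less growth of the strain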
# Conditions: growth OD
smiles,measurement,setting,value
COC(=O)c1c(C)c2c(c(C)c1OC)OC(=O)c1c(C)c(Cl)c(OC)c(Cl)c1O2,normalized growth,"S. cerevisiae deletion strains, locus YBR021W, strain FUR4, active compounds read low",0.99
same,normalized growth,"S. cerevisiae deletion strains, locus YBR229C, strain ROT2, active compounds read low",1.01
same,normalized growth,"S. cerevisiae deletion strains, locus YCL029C, strain bik1, active compounds read low",1.02
same,normalized growth,"S. cerevisiae deletion strains, locus YDL035C, strain GPR1, active compounds read low",1.03
same,normalized growth,"S. cerevisiae deletion strains, locus YDL074C, strain BRE1, active compounds read low",1.04
same,normalized growth,"S. cerevisiae deletion strains, locus YDL101C, strain DUN1, active compounds read low",1.02
same,normalized growth,"S. cerevisiae deletion strains, locus YDL134C, strain PPH21, active compounds read low",1.01
same,normalized growth,"S. cerevisiae deletion strains, locus YDL185W, strain tfp1, active compounds read low",1.01
same,normalized growth,"S. cerevisiae deletion strains, locus YDL192W, strain arf1, active compounds read low",1.02
same,normalized growth,"S. cerevisiae deletion strains, locus YDR101C, strain arx1, active compounds read low",1
same,normalized growth,"S. cerevisiae deletion strains, locus YDR150W, strain NUM1, active compounds read low",1.02
same,normalized growth,"S. cerevisiae deletion strains, locus YDR162C, strain NBP2, active compounds read low",1.03
same,normalized growth,"S. cerevisiae deletion strains, locus YDR318W, strain mcm21, active compounds read low",1.02
same,normalized growth,"S. cerevisiae deletion strains, locus YDR388W, active compounds read low",1.02
same,normalized growth,"S. cerevisiae deletion strains, locus YDR502C, strain sam2, active compounds read low",1.03
same,normalized growth,"S. cerevisiae deletion strains, locus YEL061C, strain CIN8, active compounds read low",1.01
same,normalized growth,"S. cerevisiae deletion strains, locus YER110C, active compounds read low",1.02
same,normalized growth,"S. cerevisiae deletion strains, locus YER155C, strain BEM2, active compounds read low",0.998
same,normalized growth,"S. cerevisiae deletion strains, locus YER167W, strain BCK2, active compounds read low",1.03
same,normalized growth,"S. cerevisiae deletion strains, locus YGL078C, strain dbp3, active compounds read low",1.01
same,normalized growth,"S. cerevisiae deletion strains, locus YGL086W, strain mad1, active compounds read low",1.03
same,normalized growth,"S. cerevisiae deletion strains, locus YGL248W, strain PDE1, active compounds read low",1.01
same,normalized growth,"S. cerevisiae deletion strains, locus YGR135W, strain pre9, active compounds read low",1.03
same,normalized growth,"S. cerevisiae deletion strains, locus YGR229C, strain SMI1, active compounds read low",1.06
same,normalized growth,"S. cerevisiae deletion strains, locus YGR252W, strain gcn5, active compounds read low",1.01
same,normalized growth,"S. cerevisiae deletion strains, locus YHR030C, strain SLT2, active compounds read low",1.02
same,normalized growth,"S. cerevisiae deletion strains, locus YHR079C, strain IRE1 (second series), active compounds read low",1.01
same,normalized growth,"S. cerevisiae deletion strains, locus YHR094C, strain hxt1, active compounds read low",1.02
same,normalized growth,"S. cerevisiae deletion strains, locus YHR129C, strain ARP1, active compounds read low",1.01
same,normalized growth,"S. cerevisiae deletion strains, locus YHR200W, strain rpn10, active compounds read low",1.02
same,normalized growth,"S. cerevisiae deletion strains, locus YIL066C, strain RNR3, active compounds read low",1.04
same,normalized growth,"S. cerevisiae deletion strains, locus YIL073C, strain SPO22, active compounds read low",1.09
same,normalized growth,"S. cerevisiae deletion strains, locus YIL125W, strain kgd1, active compounds read low",1.01
same,normalized growth,"S. cerevisiae deletion strains, locus YIR030C, strain dcg1, active compounds read low",1.01
same,normalized growth,"S. cerevisiae deletion strains, locus YJL095W, strain BCK1, active compounds read low",1.04
same,normalized growth,"S. cerevisiae deletion strains, locus YJL134W, strain LCB3, active compounds read low",1.01
same,normalized growth,"S. cerevisiae deletion strains, locus YJL168C, strain set2, active compounds read low",1.02
same,normalized growth,"S. cerevisiae deletion strains, locus YJL187C, strain SWE1 (second series), active compounds read low",1.03
same,normalized growth,"S. cerevisiae deletion strains, locus YJR043C, strain POL32, active compounds read low",1.03
same,normalized growth,"S. cerevisiae deletion strains, locus YKL009W, strain mrt4, active compounds read low",1.37 [resistant] (active)
same,normalized growth,"S. cerevisiae deletion strains, locus YKL068W, active compounds read low",1.04
same,normalized growth,"S. cerevisiae deletion strains, locus YKL085W, strain MDH1 (second series), active compounds read low",1.23 [resistant] (active)
same,normalized growth,"S. cerevisiae deletion strains, locus YKL085W, strain MDH1, active compounds read low",1.23 [resistant] (active)
same,normalized growth,"S. cerevisiae deletion strains, locus YKR001C, strain vps1, active compounds read low",1.01
same,normalized growth,"S. cerevisiae deletion strains, locus YLR039C, strain RIC1, active compounds read low",1.06
same,normalized growth,"S. cerevisiae deletion strains, locus YLR058C, strain SHM2, active compounds read low",1.02
same,normalized growth,"S. cerevisiae deletion strains, locus YLR102C, strain apc9, active compounds read low",1.01
same,normalized growth,"S. cerevisiae deletion strains, locus YLR262C, strain YPT6, active compounds read low",1.07
same,normalized growth,"S. cerevisiae deletion strains, locus YLR268W, strain sec22, active compounds read low",1.02
same,normalized growth,"S. cerevisiae deletion strains, locus YLR330W, strain CHS5, active compounds read low",1.02
same,normalized growth,"S. cerevisiae deletion strains, locus YLR342W, strain FKS1 (second series), active compounds read low",1.05
same,normalized growth,"S. cerevisiae deletion strains, locus YLR371W, strain rom2, active compounds read low",1.01
same,normalized growth,"S. cerevisiae deletion strains, locus YLR418C, strain cdc73, active compounds read low",1.03
same,normalized growth,"S. cerevisiae deletion strains, locus YML016C, strain PPZ1, active compounds read low",1.01
same,normalized growth,"S. cerevisiae deletion strains, locus YML032C, strain rad52, active compounds read low",1.01
same,normalized growth,"S. cerevisiae deletion strains, locus YML124C, strain tub3, active compounds read low",1.04
same,normalized growth,"S. cerevisiae deletion strains, locus YMR078C, strain ctf18, active compounds read low",1.01
same,normalized growth,"S. cerevisiae deletion strains, locus YMR223W, strain ubp8, active compounds read low",1.02
same,normalized growth,"S. cerevisiae deletion strains, locus YMR307W, strain GAS1, active compounds read low",1.04
same,normalized growth,"S. cerevisiae deletion strains, locus YNL067W, strain RPL9B, active compounds read low",1.02
same,normalized growth,"S. cerevisiae deletion strains, locus YNL128W, strain TEP1, active compounds read low",1.04
same,normalized growth,"S. cerevisiae deletion strains, locus YNL233W, strain BNI4, active compounds read low",1.02
same,normalized growth,"S. cerevisiae deletion strains, locus YNL250W, strain rad50, active compounds read low",1.04
same,normalized growth,"S. cerevisiae deletion strains, locus YNL271C, strain bni1, active compounds read low",1.02
same,normalized growth,"S. cerevisiae deletion strains, locus YNL298W, strain CLA4, active compounds read low",1.02
same,normalized growth,"S. cerevisiae deletion strains, locus YNL307C, strain MCK1, active compounds read low",1.01
same,normalized growth,"S. cerevisiae deletion strains, locus YNL322C, strain KRE1, active compounds read low",1.02
same,normalized growth,"S. cerevisiae deletion strains, locus YNR052C, strain pop2, active compounds read low",1.02
same,normalized growth,"S. cerevisiae deletion strains, locus YOL012C, strain htz1",0.795
same,normalized growth,"S. cerevisiae deletion strains, locus YOL147C, strain pex11, active compounds read low",1.01
same,normalized growth,"S. cerevisiae deletion strains, locus YOR061W, strain CKA2, active compounds read low",1.01
same,normalized growth,"S. cerevisiae deletion strains, locus YOR069W, strain VPS5, active compounds read low",1.01
same,normalized growth,"S. cerevisiae deletion strains, locus YOR136W, strain idh2, active compounds read low",1.02
same,normalized growth,"S. cerevisiae deletion strains, locus YOR144C, strain elg1, active compounds read low",1.01
same,normalized growth,"S. cerevisiae deletion strains, locus YOR184W, strain ser1, active compounds read low",1.02
same,normalized growth,"S. cerevisiae deletion strains, locus YOR316C, strain cot1, active compounds read low",1.02
same,normalized growth,"S. cerevisiae deletion strains, locus YPL055C, strain LGE1, active compounds read low",1.04
same,normalized growth,"S. cerevisiae deletion strains, locus YPR119W, strain clb2, active compounds read low",1.01
same,normalized growth,"S. cerevisiae deletion strains, locus YPR141C, strain kar3, active compounds read low",1.02
same,normalized growth,"S. cerevisiae deletion strains, locus YPR163C, strain tif3, active compounds read low",1.01
same,normalized growth,"S. cerevisiae deletion strains, locus YPR167C, strain met16, active compounds read low",1.02
same,normalized growth,"S. cerevisiae deletion strains, strain wtn01, active compounds read low",1.01
same,normalized growth,"S. cerevisiae strains, strain wild type, active compounds read low",1.02
